“And” between values parts separate entries of the source, which are not always exact repeats. Equal values may be shown once. Results filed as inconclusive are left out. Entries that show only a call come without a potency. A number with no mark means an inactive call. The source made the active and inactive calls. Calls come from the whole dose curve; as a rule, active = well fitted inhibition curve with a large enough effect; inconclusive = small, poorly fitted or top-dose-only effect; inactive = flat fitted curve, though single readings scatter.
Experiments:
CRL-7250 = normal cell line; assay: Cytotoxic Profiling of Annotated Libraries Using Quantitative High-Throughput Screening (AID 1296008); conditions: Five cell lines viability, CellTiter-Glo ATP luminescence, 48-72 h; max response: hits give low values
In short: (§1)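 Compounds were pin-transferred onto cells and incubated 48 or 72 hr at 37 degree Celsius, 95% humidity. CellTiter-Glo was added, plates sat 10 min at room temperature, then ATP-coupled luminescence was imaged as the viability read-out.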

HaCat [1] = assay: as above; conditions: Five cell lines viability, CellTiter-Glo ATP luminescence, 48-72 h; max response: hits give low values
In short: as §1

KB-3-1 = assay: as above; conditions: Five cell lines viability, CellTiter-Glo ATP luminescence, 48-72 h; max response: hits give low values
In short: as §1

NIH3T3 = assay: as above; conditions: Five cell lines viability, CellTiter-Glo ATP luminescence, 48-72 h; max response: hits give low values
In short: as §1

HACAT [2] = assay: qHTS assay to identify novel small-molecules to repurpose for Merkel cell carcinoma treatment (AID 1296009); conditions: MCC and control cell lines, CellTiter-Glo viability, 72 h; at 44.8 µM (top of the series) unless noted
In short: (§2)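 qHTS format: cells treated with library compounds in DMSO across 8 (NPC) or 11 (MIPE) concentrations. Readout after 72 hr at 37 degree celsius was CellTiter-Glo luminescence.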

MCC-13 = assay: as above; conditions: MCC and control cell lines, CellTiter-Glo viability, 72 h; series mostly up to 46 µM
In short: as §2

MCC-26 = assay: as above; conditions: MCC and control cell lines, CellTiter-Glo viability, 72 h; series mostly up to 46 µM
In short: as §2

HEK293T = assay: as above; conditions: MCC and control cell lines, CellTiter-Glo viability, 72 h; at 44.8 µM (top of the series) unless noted
In short: as §2

W2 = assay: qHTS profiling for inhibitors of Plasmodium falciparum proliferation (AID 504749); conditions: P. falciparum in erythrocytes, SYBR Green DNA, 72 h; series mostly up to 28.7 µM
In short: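 Parasite proliferation within erythrocytes, 72 h exposure. Endpoint: SYBR Green I fluorescence after overnight lysis at room temperature. Controls: 0.29 uM artemisinin, DMSO.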
Note: nearly all actives have a fitted effect of over 60% in size.
Potency is the fitted concentration of half-maximal effect.

SMILES: CCC(=O)NCC[C@@H]1CCc2ccc3c(c21)CCO3
- max response (CRL-7250): -4.42%
- outcome (HaCat [1]): inactive
- max response (KB-3-1): -2.73%
- outcome (NIH3T3): inactive
- outcome (HACAT [2]): inactive
- Potency (MCC-13): inactive
- Potency (MCC-26): inactive

SMILES: COc1ccc(CCC(=O)Nc2nc3ccc(Cl)cc3s2)cc1OC
- max response (CRL-7250): 1.51% and -1.65%
- max response (HaCat [1]): -6.83%
- outcome (HaCat [1]): inactive
- max response (KB-3-1): -8.12% and -15.4%
- max response (NIH3T3): -12.1%
- outcome (NIH3T3): inactive
- outcome (HACAT [2]): inactive
- Potency (MCC-13): inactive
- Potency (MCC-26): inactive

SMILES: CC=C1C2C=C(C)CC1(N)c1ccc(=O)[nH]c1C2 (stereo not drawn)
- max response (CRL-7250): 3.51%
- outcome (HaCat [1]): inactive
- max response (KB-3-1): 3.2%
- max response (NIH3T3): -12.9%
- outcome (HACAT [2]): inactive
- Potency (MCC-13): inactive
- Potency (MCC-26): inactive

SMILES: C[C@]12CC[C@@H]3c4ccc(O)cc4CC[C@H]3[C@H]1[C@@H](O)[C@@H](O)[C@H]2O
- max response (CRL-7250): 0.316%
- outcome (HaCat [1]): inactive
- outcome (KB-3-1): inactive
- outcome (NIH3T3): inactive
- outcome (HACAT [2]): inactive
- outcome (HEK293T): inactive
- Potency (MCC-13): inactive
- Potency (MCC-26): inactive

SMILES: CCOC(=O)N1CCN([N+]([O-])=NOc2cc(ON=[N+]([O-])N3CCN(C(=O)OCC)CC3)c([N+](=O)[O-])cc2[N+](=O)[O-])CC1
- outcome (CRL-7250): inactive
- outcome (HaCat [1]): inactive
- outcome (KB-3-1): inactive
- outcome (NIH3T3): inactive
- outcome (HACAT [2]): inactive

SMILES: Cc1c(-c2cccc3c(CCCOc4cccc5ccccc45)c(C(=O)O)n(Cc4cccnc4)c23)c(COc2ccc(N3CCN([S+](=O)([O-])N(C)C)CC3)cc2)nn1C
- max response (CRL-7250): -2.89%
- max response (HaCat [1]): -5.9%
- max response (NIH3T3): -4.88%
- Potency (MCC-13): inactive
- Potency (MCC-26): inactive

SMILES: CC(C)Oc1cc(Nc2nc(N[C@@H](C)c3ccc(F)cn3)ncc2Cl)[nH]n1
- Potency (CRL-7250): 2.64 µM (active)
- max response (HaCat [1]): -29.2%
- Potency (KB-3-1): 10.5 µM (active)
- Potency (NIH3T3): 5.26 µM (active)
- Potency (MCC-26): 14.8 µM (active)

SMILES: CO[C@H]1/C=C\O[C@@]2(C)Oc3c(C)c(O)c4c(O)c(c5c(nc6cc(C)ccn65)c4c3C2=O)NC(=O)C(C)=CC=C[C@H](C)[C@H](O)[C@@H](C)[C@@H](O)[C@@H](C)[C@H](OC(C)=O)[C@H]1C
- max response (CRL-7250): 3.34%
- max response (HaCat [1]): -2.46%
- max response (KB-3-1): -2.96%
- max response (NIH3T3): -4.51%
- Potency (MCC-13): inactive
- Potency (MCC-26): inactive

SMILES: CC[C@@H]([C@H](C)O)n1ncn(-c2ccc(N3CCN(c4ccc(OCC5CO[C@@](Cn6cncn6)(c6ccc(F)cc6F)C5)cc4)CC3)cc2)c1=O (stereo partly drawn)
- max response (CRL-7250): -19.5%
- max response (HaCat [1]): -20.3%
- max response (KB-3-1): -2.24%
- max response (NIH3T3): -23.9%
- Potency (MCC-13): inactive
- Potency (MCC-26): inactive

SMILES: COc1cc2c(cc1OC)[C@@H]1Cc3ccc(OC)c(OC)c3CN1CC2
- max response (CRL-7250): -7.12%
- max response (HaCat [1]): -3.71%
- max response (KB-3-1): -25.3%
- max response (NIH3T3): -3.25%
- Potency (MCC-13): inactive
- Potency (MCC-26): inactive

SMILES: Oc1ccc(C=Cc2cc(O)cc(O)c2)cc1
- max response (CRL-7250): -12.2%
- max response (HaCat [1]): -24.3%
- max response (KB-3-1): -2.23%
- Potency (MCC-13): inactive
- Potency (MCC-26): inactive

SMILES: CCCCC[C@H](O)C=C[C@H]1[C@H](O)CC(=O)[C@H]1CCCCCCC(=O)O
- max response (CRL-7250): -0.21%
- max response (HaCat [1]): -1.7%
- max response (KB-3-1): -2.88%
- max response (NIH3T3): -0.203%
- Potency (MCC-13): inactive
- Potency (MCC-26): inactive

SMILES: O=C(Nc1cccc(C(F)(F)F)c1)Nc1cc(S(=O)(=O)NC2CC2)ccc1-c1ccsc1
- max response (CRL-7250): -35.6%
- max response (HaCat [1]): -22.2%
- max response (NIH3T3): -27%
- Potency (MCC-13): inactive
- Potency (MCC-26): inactive

SMILES: O=S(=O)(O)c1ccc2cc(N=Nc3cc(S(=O)(=O)O)c4cccnc4c3O)ccc2c1
- max response (CRL-7250): -1.21%
- max response (HaCat [1]): -5.73% and 2.13%
- max response (KB-3-1): -11.7% and -5.81%
- max response (NIH3T3): -3.13% and 2.59%
- Potency (MCC-13): inactive
- Potency (MCC-26): inactive

SMILES: NCc1c[nH]c(=S)n1[C@H]1CCc2c(F)cc(F)cc2C1
- Potency (CRL-7250): 16.6 µM (active)
- outcome (HaCat [1]): inactive
- outcome (HACAT [2]): inactive
- Potency (MCC-13): inactive
- Potency (MCC-26): inactive

SMILES: CN(C)CCOc1cc(-c2cn[nH]c2)ccc1NC(=O)C1COc2ccccc2O1 (stereo not drawn)
- outcome (CRL-7250): inactive
- outcome (HaCat [1]): inactive
- max response (KB-3-1): -7.59% and -3.43%
- max response (NIH3T3): -6.62%
- outcome (HACAT [2]): inactive
- Potency (MCC-26): inactive

SMILES: COc1c(C)c2c(c(O)c1CC=C(C)CCC(=O)OCCN1CCOCC1)C(=O)OC2
- Potency (W2): 6.01 µM (active)
- Potency (CRL-7250): 3.32 µM (active)
- max response (HaCat [1]): -7.64%
- Potency (NIH3T3): 5.26 µM (active)

SMILES: CCC(=C(c1ccc(O)cc1)c1ccc(OCCNC)cc1)c1ccccc1
- max response (CRL-7250): -6.43%
- max response (HaCat [1]): -11.9%
- Potency (MCC-13): inactive
- Potency (MCC-26): inactive

SMILES: CN1CC(=O)N2C(Cc3c([nH]c4ccccc34)[C@H]2c2ccc3c(c2)OCO3)C1=O (stereo partly drawn)
- Potency (W2): inactive
- max response (CRL-7250): -5.59%
- max response (HaCat [1]): 4.52%
- max response (KB-3-1): -12.7%
- Potency (MCC-13): inactive
- Potency (MCC-26): inactive

SMILES: c1ccc(-c2oc3ncnc(NC[C@@H]4CCCO4)c3c2-c2ccccc2)cc1
- max response (CRL-7250): -6.45%
- max response (HaCat [1]): -3.81%
- Potency (NIH3T3): 14.6 µM (active)
- Potency (MCC-13): inactive
- Potency (MCC-26): inactive

SMILES: C=C[C@@H]1CN2CCC1C[C@@H]2C(O)c1ccnc2ccc(OC)cc12 (stereo partly drawn)
- outcome (CRL-7250): inactive
- outcome (HaCat [1]): inactive
- max response (KB-3-1): 7.83%
- max response (NIH3T3): 0.497%
- outcome (HACAT [2]): inactive
- Potency (MCC-13): inactive
- Potency (MCC-26): inactive

— PubChem BioAssay (NCATS)
